Screening data as filed in PubChem BioAssay.
Hits are enriched below; roughly 6.5% of the tested compounds scored in any of these assays.
FMDV antiviral: antivirals against foot and mouth disease virus; AID 1159524; Potency, µM (doses to about 57.9 µM), for inactives: at the highest dose activity change, negative = inhibition, hits mostly inhibitors; FMDV antiviral cell-based qHTS; 410,000 compounds, 1.2% hits; calls by dose curve; tested in HEK293T cells; further: read-out not given here; potency means the concentration at half of the fitted maximal effect; nearly all actives have a fitted effect of over 45% in size
VACV Venus inh: vaccinia inhibition (Venus reporter); AID 720580; Vaccinia virus Venus reporter expression, fluorescence; 330,000 compounds, 0.46% hits; Potency, µM (top dose mostly 36.5 µM), for the others: at the top dose activity change, negative = inhibition, actives largely listed as inhibitors; calls by dose curve; tested in A549 cells; further: potency means the concentration at half of the fitted maximal effect; nearly all actives have a fitted effect of over 30% in size
VACV mCherry inh: inhibitors of vaccinia virus infection (mCherry reporter signal); Vaccinia virus mCherry reporter infection, fluorescence; Potency, µM (series often up to 36.5 µM), for the others: at the highest dose activity change, negative = inhibition, hits mostly inhibitors; 310,000 compounds, 0.63% hits; calls by dose curve; tested in A549 cells; further: potency means the concentration at half of the fitted maximal effect; nearly all actives have a fitted effect of over 35% in size
Lassa entry inh: Lassa virus entry inhibition; Lassa virus pseudotype entry inhibition, cell reporter; Potency, µM (doses to about 37.9 µM), inactives show top-dose activity change, negative = inhibition, usual class: inhibitors; 300,000 compounds, 1.2% hits; calls by dose curve; tested in HEK293 cells; further: potency means the concentration at half of the fitted maximal effect; nearly all actives have a fitted effect of over 50% in size
HCMV inh: inhibitors of human cytomegalovirus; HFF cells, HCMV-luciferase reporter, 72 h; stronger effect = lower value; activity change, negative = inhibition, % at 57.5 µM; 410,000 compounds, 4.5% hits; AID 1259415; in the data active means activity change below about -60%; inconclusive means no clear call, values can overlap the other calls; inactive means above about -39%
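Luciferase read-out from HCMV-luciferase-infected HFFs (MOI 1 PFU/cell) 72 h post infection at 37C; compounds added after 16 h cell attachment; activity normalized between buffer-only basal and Salinomycin (10uM) inhibitor controls.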
Marburg entry inh: blocks Marburg virus binding to or entry into cells | Marburg virus pseudotyped entry inhibition, cell reporter | Potency, µM (highest dose often 37.8 µM), for inactives: at the top dose activity change, negative = inhibition, actives largely listed as inhibitors | 300,000 compounds, 1.8% hits | AID 540276; calls by dose curve; tested in HEK293 cells; further: potency means the concentration at half of the fitted maximal effect
An asterisk follows results filed as active; ! = a repeat was not active; [ ] = remark or other dose. On the % scale 0 is the no-effect control and ±100 the full control effect.

`CCOC(=O)c1cc(-c2ccccc2)n(CCC(=O)N2CCN(c3ccccn3)CC2)c1C` gave FMDV antiviral -16%, VACV Venus inh -21%, VACV mCherry inh -23%, Lassa entry inh inconclusive, HCMV inh -14 and Marburg entry inh 2%.
`COc1ccc(-c2cn[nH]c2-c2ccc(OCc3ccccc3)cc2O)cc1OC` gave FMDV antiviral inconclusive, VACV Venus inh inconclusive, VACV mCherry inh 11µM*, Lassa entry inh inconclusive, HCMV inh -37 and Marburg entry inh inconclusive.
For CC(C)(C)c1nn(-c2ccccc2)c2[nH]c(=O)c(CNc3ccc4c(c3)OCCO4)cc12 the results were VACV Venus inh -9%, VACV mCherry inh inactive, Lassa entry inh 20%, HCMV inh -62* and Marburg entry inh -3%.
COc1ccc(Nc2nc(NC(C)(C)C)nc(N3CCOCC3)n2)c(OC)c1 was read as FMDV antiviral 0%, Lassa entry inh -7%, HCMV inh -61* and Marburg entry inh 13µM*.
Screening Cc1ccc(Cn2c(C(=O)O)c(CNC3CCCCCC3)c3ccc(C)cc32)cc1 returned FMDV antiviral -1%, VACV Venus inh -4%, VACV mCherry inh -1%, Lassa entry inh 7%[46.1 µM] and HCMV inh 13.
O=C(COc1ccc2ccccc2c1)Nc1ccncc1 was read as FMDV antiviral -13%, VACV Venus inh -21%, VACV mCherry inh inconclusive, Lassa entry inh -1%, HCMV inh -100* and Marburg entry inh -4%[46.1 µM].
For CC(=O)Nc1ccc(S(=O)(=O)N2CCC(C(=O)c3ccc(Cl)cc3)CC2)cc1 the results were FMDV antiviral -25%, VACV Venus inh 0%, VACV mCherry inh inactive, Lassa entry inh inconclusive, HCMV inh -63* and Marburg entry inh inconclusive.
For CCC(=O)N1CCN(c2ccc(NC(=O)c3ccc([N+](=O)[O-])o3)cc2)CC1 the results were FMDV antiviral 1%, VACV Venus inh inconclusive, VACV mCherry inh inconclusive, Lassa entry inh inconclusive, HCMV inh -98* and Marburg entry inh -37%[46.1 µM].
Screening NS(=O)(=O)c1ccccc1 returned FMDV antiviral -2%, VACV Venus inh 2%, VACV mCherry inh inactive, Lassa entry inh 18%, HCMV inh -17 and Marburg entry inh -3%.
O=C(O)C1CCCC2CN3CCc4c([nH]c5ccccc45)C3C(O)C21 (stereo unspecified) was read as FMDV antiviral 13%, VACV Venus inh 10%, VACV mCherry inh inactive, Lassa entry inh 1%[46.1 µM], HCMV inh -72* and Marburg entry inh 25%[46.1 µM].
COc1cccc(/C=N/NC(=O)C(=O)N/N=C/c2cccc(OC)c2O)c1O was read as FMDV antiviral 4%, VACV Venus inh 2%, VACV mCherry inh -7%, Lassa entry inh inconclusive, HCMV inh -28 and Marburg entry inh inconclusive.
For Cc1nc2c(O)c3c(c(O)c2nc1C)C1C=CC3CC1 the results were FMDV antiviral 7.1µM*, VACV Venus inh -25%, VACV mCherry inh -4%, Lassa entry inh inconclusive, HCMV inh -17 and Marburg entry inh inconclusive.
Screening Cc1ccc(NC(=O)c2sc(-n3nc(C)c(Cc4ccc5c(c4)OCO5)c3C)nc2C)cc1C returned FMDV antiviral -4%, VACV Venus inh -6%, VACV mCherry inh -10%, Lassa entry inh -10%[46.1 µM], HCMV inh -113* and Marburg entry inh -1%[46.1 µM].
Screening COCCCNC(=O)C1CCN(c2ncnc3c2nc2n3CCCCC2)CC1 returned FMDV antiviral 27%, VACV Venus inh -7%, VACV mCherry inh inactive, Lassa entry inh 5%[46.1 µM] and HCMV inh -16.
For CCc1c(N)nc(N)nc1Nc1ccc(C)c(C)c1 the results were FMDV antiviral inconclusive, VACV Venus inh -21%, VACV mCherry inh inconclusive, Lassa entry inh 2%[46.1 µM], HCMV inh -33 and Marburg entry inh inconclusive.
O=C(CN1C(=O)CCC1=O)Nc1nc(-c2ccccn2)cs1 was read as FMDV antiviral -5%, VACV Venus inh -19%, VACV mCherry inh 0% and HCMV inh -62*.
`COCCCNC(=O)c1ccc2nc(Cc3ccc(OC)cc3)oc2c1` gave FMDV antiviral 9%, VACV Venus inh -15%, VACV mCherry inh -16%, Lassa entry inh inconclusive, HCMV inh 140 and Marburg entry inh inconclusive.
Screening CC[C@H](C)[C@@H]1NC(=O)[C@@H](CC(C)C)NC(=O)[C@H](C(C)C)NC(=O)[C@H]2CSSC[C@H](NC1=O)C(=O)N2 returned FMDV antiviral 6.3µM*, VACV Venus inh 4.5µM*, VACV mCherry inh 5µM* and HCMV inh -106*.
Screening O=C(CSCc1ccc(Cl)cc1)NCc1ccccn1 returned FMDV antiviral -21%, VACV Venus inh -20%, VACV mCherry inh -21%, Lassa entry inh 8%, HCMV inh -21 and Marburg entry inh -12%.
COc1ccc(C)cc1NC(=O)c1cc(S(=O)(=O)NCCC2=CCCCC2)ccc1F was read as FMDV antiviral 35%, VACV Venus inh -5%, VACV mCherry inh -5%, Lassa entry inh 12%[46.1 µM] and HCMV inh -17.
O=C(c1ccc(S(=O)(=O)N2CCOCC2)cc1)N1CCN(c2ccc(F)cc2)CC1 was read as FMDV antiviral -20%, VACV Venus inh 1%, Lassa entry inh -2%, HCMV inh 17 and Marburg entry inh -8%.
Screening CC1CCN(c2c(NCc3ccc(C(=O)N(C)C4CCCCC4)cc3)c(=O)c2=O)CC1 returned FMDV antiviral 8% and HCMV inh -11.
CCCN1CCN(C(=O)C2CCN(S(=O)(=O)c3c(C)noc3/C=C/c3ccc(C)cc3)CC2)CC1 was read as FMDV antiviral -10% and HCMV inh -4.
For COc1ccc(NC(=O)CSc2c3c(nc4ccc(Cl)cc24)CCCC3)cc1Cl the results were FMDV antiviral inconclusive, VACV Venus inh -17%, VACV mCherry inh -13%, Lassa entry inh 8%[46.1 µM], HCMV inh -80* and Marburg entry inh -4%[46.1 µM].
For COc1ccc(C(=O)N2CCN(c3ncnc4c(-c5ccccc5)nsc34)CC2)cc1 the results were FMDV antiviral inconclusive, VACV Venus inh -2%, VACV mCherry inh -6%, Lassa entry inh -2%, HCMV inh -6 and Marburg entry inh -11%.
Screening Cc1ccc(S(=O)(=O)N2CCN(C(=O)CN3CCCSc4ccccc43)CC2)cc1 returned FMDV antiviral inconclusive, VACV Venus inh -25%, VACV mCherry inh -12%, Lassa entry inh -25%, HCMV inh -28 and Marburg entry inh inconclusive.
For O=C(/C=C/Nc1ccccc1)c1ccc(Cl)cc1Cl the results were FMDV antiviral -25% and HCMV inh 119.
`CCOC(=O)CSC1=NC(=O)/C(=C/c2ccc(Br)cc2)S1` gave FMDV antiviral 25µM*, VACV Venus inh -13%, VACV mCherry inh -2%, Lassa entry inh 5%, HCMV inh -29 and Marburg entry inh 8%[46.1 µM].
